A short description of assay [1]: qHTS of pediatric cancer cell lines to identify multiple opportunities for drug repurposing: Primary screen for NB-EBc1 cells (AID 1347095). Note: potency is the fitted concentration of half-maximal effect. In outline:
(§1)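 Plated cells (500-1,000 per well, growth media) were allowed to settle for 5 hours, treated with compound dilutions for 48 hours, then lysed with CellTiter-Glo for 15 min at room temperature before luminescence reading.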
On the technique in general: qHTS replaces the single test concentration by a dilution series.

Assay [2] is described as follows: qHTS of pediatric cancer cell lines to identify multiple opportunities for drug repurposing: Primary screen for U-2 OS cells (AID 1347096). Note: nearly all actives have a fitted effect of over 50% in size. Note: potency is the fitted concentration of half-maximal effect. In outline:
(§2)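 Viability after 48 h compound treatment at 37C, 500-1,000 cells/well, read as ATP luminescence with CellTiter-Glo. Primary screens used 11-point (MIPE, 0.78 nM-46 µM) or 8-point (NPC, 0.59 nM-46 µM) final concentrations; follow-up screens used 11-point dilutions.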

The nature of assay [3]: qHTS of pediatric cancer cell lines to identify multiple opportunities for drug repurposing: Primary screen for Saos-2 cells (AID 1347097). Note: nearly all actives have a fitted effect of over 40% in size. Note: potency is the fitted concentration of half-maximal effect. In outline:
as §1

A short description of assay [4]: qHTS of pediatric cancer cell lines to identify multiple opportunities for drug repurposing: Primary screen for SK-N-SH cells (AID 1347098). Note: nearly all actives have a fitted effect of over 65% in size. Note: potency is the fitted concentration of half-maximal effect. In outline:
(§3)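 Cells (500-1,000/well) rested 5 h, then received compounds for 48 h; metabolically active cells were measured by CellTiter-Glo luminescence. Final concentrations spanned up to 46 µM (MIPE, 11-point) or 0.59 nM-46 µM (NPC, 8-point) in primary screens, 11-point in follow-ups.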

Assay [5] in a line: qHTS of pediatric cancer cell lines to identify multiple opportunities for drug repurposing: Primary screen for NB1643 cells (AID 1347099). Note: nearly all actives have a fitted effect of over 50% in size. Note: potency is the fitted concentration of half-maximal effect. In outline: as §1
Assay [6] can be described thus: qHTS of pediatric cancer cell lines to identify multiple opportunities for drug repurposing: Primary screen for LAN-5 cells (AID 1347100). Note: potency is the fitted concentration of half-maximal effect. In outline: as §2
The nature of assay [7]: qHTS of pediatric cancer cell lines to identify multiple opportunities for drug repurposing: Primary screen for Rh18 cells (AID 1347102). Note: nearly all actives have a fitted effect of over 65% in size. Note: potency is the fitted concentration of half-maximal effect. In outline: as §2
Assay [8] can be described thus: qHTS of pediatric cancer cell lines to identify multiple opportunities for drug repurposing: Primary screen for RD cells (AID 1347104). Note: nearly all actives have a fitted effect of over 55% in size. Note: potency is the fitted concentration of half-maximal effect. In outline: as §1
A short description of assay [9]: qHTS of pediatric cancer cell lines to identify multiple opportunities for drug repurposing: Primary screen for MG 63 (6-TG R) cells (AID 1347105). Note: nearly all actives have a fitted effect of over 50% in size. Note: potency is the fitted concentration of half-maximal effect. In outline:
as §1

A short description of assay [10]: qHTS of pediatric cancer cell lines to identify multiple opportunities for drug repurposing: Primary screen for control Hh wild type fibroblast cells (AID 1347106).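 Note: series mostly up to about 46 µM; a drop in luminescence marks cytotoxicity and a rise apparent proliferation; nearly all actives have a fitted effect of over 55% in size.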 In outline: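 Cells (500-1,000/well) in growth media were settled 5 h at 37 degrees C, then given compounds for 48 h. Viability was read as CellTiter-Glo luminescence. Primary runs used MIPE at 11 points (0.78 nM-46 µM) and NPC at 8 points (0.59 nM-46 µM); follow-ups used 11 points.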

The nature of assay [11]: qHTS of pediatric cancer cell lines to identify multiple opportunities for drug repurposing: Primary screen for Rh30 cells (AID 1347107). Note: series mostly up to about 46 µM; nearly all actives have a fitted effect of over 75% in size. In outline:
as §2

A short description of assay [12]: qHTS of pediatric cancer cell lines to identify multiple opportunities for drug repurposing: Primary screen for Rh41 cells (AID 1347108). Note: nearly all actives have a fitted effect of over 70% in size. Note: potency is the fitted concentration of half-maximal effect. In outline:
as §1

The nature of assay [13]: qHTS of pediatric cancer cell lines to identify multiple opportunities for drug repurposing: Confirmatory screen for NB1643 cells (AID 1347109). Note: nearly all actives have a fitted effect of over 45% in size. Note: potency is the fitted concentration of half-maximal effect. In outline: as §2
Assay [14] is described as follows: qHTS of pediatric cancer cell lines to identify multiple opportunities for drug repurposing: Confirmatory screen for A673 cells (AID 1347110). Note: potency is the fitted concentration of half-maximal effect; nearly all actives have a fitted effect of over 65% in size. In outline: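 A673 cells at 500-1,000 cells/well were dosed 5 h after plating, in dilution series up to 46 uM final; primary runs used 8 or 11 points and confirmatory runs used 11 points. Viability was read by CellTiter-Glo luminescence after 48 h, against DMSO and 2.3 uM bortezomib controls.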

Assay [15] is described as follows: qHTS of pediatric cancer cell lines to identify multiple opportunities for drug repurposing: Confirmatory screen for SK-N-MC cells (AID 1347111).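 Note: cells exposed to compound for 48 h before the readout; nearly all actives have a fitted effect of over 70% in size.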 Note: potency is the fitted concentration of half-maximal effect. In outline: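 SK-N-MC cells at 500-1,000 cells/well in growth media were pre-incubated 5 h, then exposed to compounds at 11-point dilutions for 48 h at 37 degrees C, 5% CO2. Viability was read as CellTiter-Glo luminescence.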

The nature of assay [16]: qHTS of pediatric cancer cell lines to identify multiple opportunities for drug repurposing: Confirmatory screen for LAN-5 cells (AID 1347113). Note: nearly all actives have a fitted effect of over 65% in size. Note: potency is the fitted concentration of half-maximal effect. In outline:
as §2

The nature of assay [17]: qHTS of pediatric cancer cell lines to identify multiple opportunities for drug repurposing: Confirmatory screen for DAOY cells (AID 1347114). Note: nearly all actives have a fitted effect of over 65% in size. Note: potency is the fitted concentration of half-maximal effect. In outline:
(§4)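 Viability measured as metabolically active cells via CellTiter-Glo luminescence following 48 hours of compound exposure, 11-point dilutions in confirmatory testing. 500-1,000 cells/well plated 5 hours before dosing; controls were DMSO and 2.3 µM bortezomib.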

A short description of assay [18]: qHTS of pediatric cancer cell lines to identify multiple opportunities for drug repurposing: Confirmatory screen for SJ-GBM2 cells (AID 1347116). Note: nearly all actives have a fitted effect of over 60% in size. Note: potency is the fitted concentration of half-maximal effect. In outline: as §4
Assay [19] can be described thus: qHTS of pediatric cancer cell lines to identify multiple opportunities for drug repurposing: Primary screen for OHS-50 cells (AID 1347103). Note: nearly all actives have a fitted effect of over 40% in size. Note: potency is the fitted concentration of half-maximal effect. In outline:
as §3

Assay [20] can be described thus: qHTS of pediatric cancer cell lines to identify multiple opportunities for drug repurposing: Primary screen for BT-12 cells (AID 1347101). Note: nearly all actives have a fitted effect of over 25% in size. Note: potency is the fitted concentration of half-maximal effect. In outline:
as §3

Values joined by “and” are separate entries in the source; they are usually repeats but may differ in a detail not shown here. Equal values may be shown once. Inconclusive results are not listed. Active and inactive are the calls of the source. Calls come from the whole dose curve; as a rule, active = well fitted curve in the direction sought with a large enough effect; inconclusive = small, poorly fitted or top-dose-only effect, or another doubt; inactive = no such curve, though single readings can be large; an effect the other way counts as inactive or inconclusive.

With `CCC(=O)O[C@]1(C(=O)CCl)[C@@H](C)C[C@H]2[C@@H]3CCC4=CC(=O)C=C[C@]4(C)[C@@]3(F)[C@@H](O)C[C@@]21C`, the Potency result in assay [1], in assay [2], in assay [3], in assay [4], in [5] and in assay [6] was “inactive” throughout. Also, the Potency entry in assay [7], in assay [8], in [9], in assay [10], in [11] and in assay [12] was “inactive” each time. In addition, the Potency entry in [13], in [15], in assay [16], in [17] and in [18] was “inactive” in each case. The Potency in assay [14] was 20.8 µM (active).
Turning to `CC1CC2C3CCC4=CC(=O)C=C[C@]4(C)[C@@]3(F)[C@@H](O)C[C@]2(C)[C@@]1(O)C(=O)CO` (stereo partly specified), the Potency entry in assay [1], in assay [2], in [3], in assay [4], in [6] and in assay [7] was “inactive” throughout. In addition, the Potency result in assay [19], in [9], in assay [10], in assay [15], in assay [16] and in assay [17] was “inactive” each time. Further, in assay [18], the Potency entry was “inactive”. Further, in assay [14], the Potency is 2.93 µM (active).
In the case of `OC(Cn1cncn1)(Cn1cncn1)c1ccc(F)cc1F`, the Potency result in assay [1], in [2], in [3], in [4], in assay [5] and in assay [6] was “inactive” throughout. For the same compound, the Potency result in [20], in [7], in assay [19], in [8], in assay [9] and in [10] was “inactive” in each case. Besides, in [12], the Potency result is “inactive”.
For the compound `COC(=O)Nc1nc2ccc(Sc3ccccc3)cc2[nH]1`, the Potency in [1] was 469 nM (active); in assay [2], 13.3 µM (active); in assay [3], 841 nM (active) and 2.35 µM (active); in assay [6], 1.32 µM (active); in assay [20] it was 1.74 µM (active) and 4.32 µM (active); in assay [19], 1.23 µM (active) and 3.06 µM (active). Moreover, the Potency is 668 nM (active) and 1.18 µM (active) in [9]; 1.17 µM (active) in assay [14]; 1.04 µM (active) in [15]; 0.928 µM (active) in assay [17]. The Potency result in assay [4], in assay [10] and in assay [11] was “inactive” throughout.
As to `N[C@@H](Cc1ccc(O)c(O)c1)C(=O)O`, the Potency entry in assay [1], in assay [2], in assay [3], in assay [4], in assay [6] and in assay [20] was “inactive” each time. In addition, the Potency result in [7], in assay [19], in [8], in assay [9], in assay [10] and in [11] was “inactive” in each case. For the same compound, the Potency entry in assay [12] is “inactive”.
On to `CCCCCCNC(=O)n1cc(F)c(=O)[nH]c1=O`, for which the Potency in assay [1] is 2.99 µM (active) and 4.18 µM (active); in assay [5] it was 5.9 µM (active); in assay [6], 7.5 µM (active) and 9.35 µM (active). Also, the Potency entry in assay [2], in assay [3], in [7], in [19], in [9] and in assay [10] was “inactive” each time. The Potency entry in [11] and in assay [12] was “inactive” each time.
Regarding `CNC(=O)c1cc(Oc2ccc(NC(=O)Nc3ccc(Cl)c(C(F)(F)F)c3)cc2)ccn1`, the Potency is 5260 nM (active) in assay [1]; 18.7 µM (active) in [2]; 18.7 µM (active) in [3]; 19.2 µM (active) and 15.4 µM (active) in [4]; 4.69 µM (active) in assay [5]; 20.9 µM (active) in assay [6]. Also, the Potency was 17.2 µM (active) in assay [20]; 18.7 µM (active) in assay [7]; 15.3 µM (active) and 15.5 µM (active) in [19]; 18.7 µM (active) and 23.7 µM (active) in assay [8]; 18.7 µM (active) in assay [12]; 20.8 µM (active) in assay [13]. For the same compound, the Potency in assay [14] and in assay [16] was 23.3 µM (active) throughout. For the same compound, the Potency result in assay [10] is “inactive”.
Take `CO[C@@]12[C@H](COC(N)=O)C3=C(C(=O)C(C)=C(N)C3=O)N1C[C@@H]1N[C@@H]12`: the Potency in assay [1] was 335 nM (active) and 9.35 µM (active); in assay [4], 1.72 µM (active) and 8.57 µM (active); in assay [5] it was 1.33 µM (active); in [6], 335 nM (active) and 1.05 µM (active); in assay [20], 3.47 µM (active) and 3.06 µM (active); in assay [7] it was 18.7 µM (active). The Potency is 3.85 µM (active) in assay [19]; 18.8 µM (active) and 18.7 µM (active) in assay [8]; 14.8 µM (active) in assay [9]; 13.3 µM (active) and 11.8 µM (active) in assay [12]; 1.04 µM (active) in assay [13]; 3.69 µM (active) in assay [14]. For the same compound, the Potency is 2.08 µM (active) in [15], 1.31 µM (active) in assay [16], 14.7 µM (active) in assay [17] and 16.5 µM (active) in assay [18]. Moreover, the Potency result in assay [2], in assay [3] and in assay [10] was “inactive” throughout.
